# Assay outcomes deposited in PubChem BioAssay by National Center for Advancing Translational Sciences (NCATS).
# Hits are enriched below; roughly 21% of the tested compounds scored in any of these assays.
# DT40 TDP1 no CPT: qHTS for Inhibitors of human tyrosyl-DNA phosphodiesterase 1 (TDP1): qHTS in cells in absence of CPT; DT40 Tdp1-/- hTDP1 cells, no CPT, ATP luminescence, 48 h; Potency, µM (series often up to 46.2 µM), for inactives: top-dose activity change, negative = growth inhibition, actives largely listed as inhibitors; hit rate 15% among 420,000; further: potency means the concentration at half of the fitted maximal effect; nearly all actives have a fitted effect of over 55% in size
#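 Camptothecin absent (DMSO only). Human TDP1-complemented DT40 knockout cells, 400 cells/well, 37 °C for minimum 48 hr; ATP measured via CellTiter-Glo, 30 min dark incubation, luminescence.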
# ELG1 DNA repair: qHTS screen for small molecules that inhibit ELG1-dependent DNA repair in human embryonic kidney (HEK293T) cells expressing luciferase-tagged ELG1; HEK293T ELG1-luciferase reporter, luminescence, 16 h; DNA damage induced by 5-fluorouridine; Potency, µM (titrated, usually from 46.1 µM), without a hit: at the top dose activity change, negative = inhibition, hits mostly inhibitors; hit rate 2.3% among 330,000; further: potency means the concentration at half of the fitted maximal effect; nearly all actives have a fitted effect of over 55% in size
#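 Quantitative HTS, concentration-response format. 2,000 cells/well co-treated with 5-fluorouridine and compound, 16 hr in 5% CO2 at 37 °C; ONE-Glo luminescence read after 30 min.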
# IL-1B inflam inh: qHTS for Inhibitors of Inflammasome Signaling: IL-1-beta AlphaLISA Primary Screen. THP-1 LPS/ATP IL-1B secretion, AlphaLISA, 16 h; stronger effect = lower value. activity change, % at 57.5 µM. hit rate 4.7% among 360,000; in the data active means activity change below about -50%; inconclusive means mostly about -30% to -49%
#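 Secreted IL-1B measured by AlphaLISA bead assay after 16 h compound exposure of THP-1 cells; compounds (final up to 57.5 uM) added 1 h before LPS (250 ng/mL) and ATP (1.25 mM) stimulation; lower signal means less secretion.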
# TDP1 cell CPT: qHTS for Inhibitors of human tyrosyl-DNA phosphodiesterase 1 (TDP1): qHTS in cells in presence of CPT; chicken DT40 Tdp1-/-;hTDP1 cells + 20 nM CPT, ATP luminescence, 48 h; Potency, µM (top dose mostly 46.2 µM), inactives show at the highest dose activity change, negative = growth inhibition, most hits filed as inhibitors; hit rate 12% among 420,000; AID 686979, 2013; further: potency means the concentration at half of the fitted maximal effect; nearly all actives have a fitted effect of over 55% in size
#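 Chicken DT40 Tdp1-/- cells stably complemented with human TDP1 were seeded at 400 cells/well in medium containing 20 nM camptothecin, exposed to pin-transferred compounds, and grown at 37 °C for at least 48 hr. Viability was read as ATP luminescence.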
# Gal4-VP16 FLuc: VP16 counterscreen qHTS for inhibitors of ROR gamma transcriptional activity; Drosophila S2 Gal4-VP16 UAS-luciferase, luminescence, 20 h; hit rate 3.5% among 310,000; Potency, µM (doses to about 53.6 µM), for the others: at the top dose activity, negative = inhibition, usual class: inhibitors;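 further: Gal4-VP16 expression switched on by copper sulfate through the metallothionein promoter; potency means the concentration at half of the fitted maximal effect; nearly all actives have a fitted effect of over 50% in size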
# RORg inh: qHTS for inhibitors of ROR gamma transcriptional activity; Drosophila S2 Gal4-RORgamma UAS-luciferase reporter, 20 h; Potency, µM (doses to about 53.6 µM), for the others: top-dose activity change, negative = inhibition, most hits filed as inhibitors; hit rate 5.4% among 310,000; further: potency means the concentration at half of the fitted maximal effect; nearly all actives have a fitted effect of over 60% in size
# Target sequence (P51450 whole entry, looked up, the tested form may be a part): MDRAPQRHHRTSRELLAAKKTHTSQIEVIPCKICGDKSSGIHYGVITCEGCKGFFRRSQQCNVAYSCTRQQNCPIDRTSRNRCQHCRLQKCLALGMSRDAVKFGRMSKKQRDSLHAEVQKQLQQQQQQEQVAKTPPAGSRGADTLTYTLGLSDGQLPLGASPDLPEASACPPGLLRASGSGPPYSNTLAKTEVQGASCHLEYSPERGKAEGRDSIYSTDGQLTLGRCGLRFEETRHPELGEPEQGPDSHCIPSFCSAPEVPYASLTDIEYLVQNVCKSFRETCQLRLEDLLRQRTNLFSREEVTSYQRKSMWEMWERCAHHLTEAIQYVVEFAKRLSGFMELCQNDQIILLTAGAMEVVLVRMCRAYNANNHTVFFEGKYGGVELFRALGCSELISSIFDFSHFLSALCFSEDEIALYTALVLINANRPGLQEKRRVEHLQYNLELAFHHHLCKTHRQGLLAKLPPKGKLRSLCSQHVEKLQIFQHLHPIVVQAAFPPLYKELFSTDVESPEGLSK
#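 Stably transfected Drosophila Schneider cells are the test system, with ROR gamma fused to Gal4 and luciferase under UAS control; luminescence is read after 20 hr of 700 uM copper sulfate induction at ambient temperature.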
# Starred values were filed as active, the others as inactive; u = inconclusive; x = no result shown; [ ] = dose if it differs, or a comment. Unless noted, the call rests on the fitted dose curve; in most records, active means well fitted curve in the direction sought with a large enough effect; inconclusive means small, poorly fitted or top-dose-only effect, or another doubt; inactive means no such curve, though single readings can be large; an effect the other way counts as inactive or inconclusive. On the % scale 0 is the no-effect control and ±100 the full control effect.
SMILES,DT40 TDP1 no CPT,ELG1 DNA repair,IL-1B inflam inh,TDP1 cell CPT,Gal4-VP16 FLuc,RORg inh
CC(=O)c1c(C)[nH]c(C(=O)N2CCN(C(=O)c3ccco3)CC2)c1C,-10%,10%,0,-7%,0%,-1%
CC(=O)Nc1ccc(NC(=O)C(C)OC(=O)CN2C(=O)C3CCCCC3C2=O)cc1 (configuration not stated),-4%,12%,10,-4%,x,x
C[C@H](NC(=O)OC(C)(C)C)C(=O)c1ccco1,-4%,x,x,-2%,x,x
C=CCN(CC=C)CC(O)Cn1c2ccccc2c2ccccc21 (configuration not stated),23µM*,u,-74*,u,0%,1%
CCn1c(SCC(=O)Nc2ccc(NC(C)=O)cc2)nc2c1c(=O)n(C)c(=O)n2C,u,6%,9,-1%,3%,-2%
CC(=O)NC1(C(F)(F)F)C(=O)Nc2c1c(=O)[nH]c(=O)n2CCc1ccccc1 (configuration not stated),3%,-15%,7,1%,-8%,6%
CCCCNC(=O)c1cc2cc(OC)ccc2[nH]1,-23%,1%,31,-16%,24%,19%
Cc1cn([C@H]2C[C@H](F)[C@@H](CO)O2)c(=O)[nH]c1=O,17µM*,x,x,6.7µM*,x,x
COc1ccc(/C=N/NC(=O)c2cccc(NC(C)=O)c2)c(OC)c1,-6%,4%,20,16%,-8%,20%
COc1cccc(-c2cc(C(=O)Nc3c(C)nn(Cc4ccccc4)c3C)no2)c1,18µM*,21µM*,-28,u,u,7%
Cc1cc(C(=O)NC2CCCc3c2cnn3-c2cccc(C)c2C)n(C)n1 (configuration not stated),0.21µM*,-4%,14,0.15µM*,2.2µM*,u
COCc1c(C(=O)NC2CCCC2)cnn1-c1nccc(-c2ccco2)n1,-16%,x,x,4%,x,x
Cc1ccc(-c2n[nH]c(=S)n2C)cc1Cl,u,0%,-17,-13%,3.5µM*,0.56µM*
CO[C@@H]1COC(=O)C/C=C\[C@H](C)[C@H](OC)COC(=O)[C@H]2CCCN2C(=O)C/C=C\[C@H]1C,x,x,x,x,-9%[10 µM],-16%[10 µM]
CC12CN(C(=S)Nc3ccccc3)CC(C)(CN(C(=S)Nc3ccccc3)C1)C2=O,-29%,-1%,0,1%,-24%,-25%
Cc1cc(NC(=O)c2ccc(F)cc2)n(-c2ccccn2)n1,u,9%,-68*,u,-3%,2%
Cn1c2ccccc2c(=O)c2cc(C#CC3(O)CCCCC3)ccc21,u,u,-53*,16µM*,16µM*,11µM*
O=c1c2oc3ccccc3c2n(Cc2ccccc2Cl)c(=O)n1Cc1ccc2c(c1)OCO2,u,x,x,-2%,x,x
CCOc1ccc(-n2c(SCC(=O)Nc3ccccc3CC)nc3n[nH]c(C)c3c2=N)cc1,x,u,x,x,1%,1%
COC(=O)/C(=C\c1cc(OC)c(OC)c(OC)c1)c1nc2ccccc2[nH]1,16µM*,u,-99*,u,16%,-40%
COc1ccc(CCNC(=O)c2cc([C@@H](NC(=O)OC(C)(C)C)C(C)C)sc2N)cc1OC,18µM*,x,u,16µM*,x,x
